Experimental data: PubChem BioAssay (EPA / NIEHS)
Active and inactive are the calls of the source. The calls were made as follows: active = hit-call score of the fitted dose curve at least 0.9, where 1 is the maximum; inactive = score below 0.9.

Key:
[1] = read-out: Macrophage colony-stimulating factor (MCSF), CSF1 (gene 1435); test: BSK_hDFCGF_MCSF: BioMAP Diversity Plus: hDFCGF Assay for Macrophage colony-stimulating factor (MCSF) Biomarker Activity (AID 2283060); conditions: primary human foreskin fibroblasts; actives raise or lower the signal
Procedure, shortened: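 fibroblasts (human foreskin, primary), 24 h post-dose; M-CSF by ELISA; bidirectional fit, DMSO = baseline.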

[2] = read-out: TIMP metallopeptidase inhibitor 1 (TIMP1), TIMP1 (gene 7076); test: BSK_hDFCGF_TIMP1: BioMAP Diversity Plus: hDFCGF Assay for TIMP metallopeptidase inhibitor 1 (TIMP1) Biomarker Activity (AID 2283062); conditions: primary human foreskin fibroblasts; actives raise or lower the signal
Procedure, shortened: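 Bidirectional curve fitting against DMSO baseline yielded this endpoint, based on ELISA detection of TIMP-1 in primary human foreskin fibroblasts exposed to compound for 24 h.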

[3] = read-out: Monokine induced gamma interferon (MIG), CXCL9 (gene 4283); test: BSK_hDFCGF_MIG: BioMAP Diversity Plus: hDFCGF Assay for Monokine induced gamma interferon (MIG) Biomarker Activity (AID 2283063); conditions: primary human foreskin fibroblasts; actives raise or lower the signal
Procedure, shortened: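 Endpoint derived by bidirectional fitting relative to DMSO; MIG quantified via ELISA in primary human foreskin fibroblasts harvested 24 h after dosing.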

[4] = read-out: Matrix Metallopeptidase 1 (MMP1), MMP1 (gene 4312); test: BSK_hDFCGF_MMP1: BioMAP Diversity Plus: hDFCGF Assay for Matrix Metallopeptidase 1 (MMP1) Biomarker Activity (AID 2283064); conditions: primary human foreskin fibroblasts; actives raise or lower the signal
Procedure, shortened: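 Primary human foreskin fibroblasts exposed to chemicals for 24 h; MMP1 measured by ELISA. Cytotoxicity tracked by SRB staining in parallel cultures; bidirectional fit relative to DMSO.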

[5] = read-out: Vascular cell adhesion molecule 1 (VCAM1), VCAM1 (gene 7412); test: BSK_hDFCGF_VCAM1: BioMAP Diversity Plus: hDFCGF Assay for Vascular cell adhesion molecule 1 (VCAM1) Biomarker Activity (AID 2283065); conditions: primary human foreskin fibroblasts; actives raise or lower the signal;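 as to AC50: VCAM-1 protein level quantified by ELISA after 24 h chemical exposure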
Procedure, shortened: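 Measured after 24 h chemical treatment of primary human skin fibroblasts, VCAM-1 was detected by ELISA and concentration-response analysed in both directions versus DMSO vehicle.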

[6] = read-out: Plasminogen activator inhibitor-1 (PAI1), SERPINE1 (gene 5054); test: BSK_hDFCGF_PAI1: BioMAP Diversity Plus: hDFCGF Assay for Plasminogen activator inhibitor-1 (PAI1) Biomarker Activity (AID 2283066); conditions: primary human foreskin fibroblasts; actives raise or lower the signal
Procedure, shortened: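 Human foreskin fibroblast primary cells, 24 h chemical exposure; PAI-1 measured by ELISA. Bidirectional fitting relative to DMSO; parallel cultures stained with SRB for total protein to flag overt cytotoxicity.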

[7] = read-out: Intercellular Adhesion Molecule 1 (ICAM1), ICAM1 (gene 3383); test: BSK_KF3CT_ICAM1: BioMAP Diversity Plus: KF3CT Assay for Intercellular Adhesion Molecule 1 (ICAM1) Biomarker Activity (AID 2283067); conditions: primary human keratinocytes with fibroblasts; actives raise or lower the signal
Procedure, shortened: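 Bidirectional curve fitting against a DMSO baseline was applied to ICAM-1 ELISA signal from primary human skin co-cultures harvested 24 h after treatment, with SRB staining of parallel wells for overt cytotoxicity.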

[8] = read-out: Interferon-gamma inducible Protein 10 (IP10), CXCL10 (gene 3627); test: BSK_KF3CT_IP10: BioMAP Diversity Plus: KF3CT Assay for Interferon-gamma inducible Protein 10 (IP10) Biomarker Activity (AID 2283068); conditions: primary human keratinocytes with fibroblasts; actives raise or lower the signal
Procedure, shortened: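 In a primary skin co-culture of keratinocytes and fibroblasts, IP-10 is quantified by ELISA at 24 h after dosing. SRB staining of parallel wells monitors overt toxicity. Curves are fitted both directions against DMSO.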

[9] = BSK_KF3CT_SRB: Viability Assessment in the BioMAP Diversity Plus: KF3CT Assay (AID 2283069); conditions: primary human keratinocytes with fibroblasts;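 also: total protein by sulforhodamine B staining as a cytotoxicity measure; read 24 h after compound addition; fitted for both signal gain and loss against DMSO baseline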
Procedure, shortened: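 Human keratinocyte and foreskin fibroblast co-culture exposed to chemical for 24 h. Total protein measured in parallel cultures by 0.1% sulforhodamine B staining after 10% TCA fixation, read at 560 nm; bidirectional fit relative to DMSO.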

[10] = read-out: Interleukin-1 alpha (IL1a), IL1A (gene 3552); test: BSK_KF3CT_IL1a: BioMAP Diversity Plus: KF3CT Assay for Interleukin-1 alpha (IL1a) Biomarker Activity (AID 2283070); conditions: primary human keratinocytes with fibroblasts; actives raise or lower the signal
Procedure, shortened: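 Primary human keratinocyte plus foreskin fibroblast co-culture, dosed and measured at 24 h in 96-well plates. IL-1a level quantified by ELISA; bidirectional fit relative to DMSO.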

[11] = read-out: TIMP metallopeptidase inhibitor 2 (TIMP2), TIMP2 (gene 7077); test: BSK_KF3CT_TIMP2: BioMAP Diversity Plus: KF3CT Assay for TIMP metallopeptidase inhibitor 2 (TIMP2) Biomarker Activity (AID 2283071); conditions: primary human keratinocytes with fibroblasts; actives raise or lower the signal
Procedure, shortened: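 Co-culture of human primary keratinocytes and foreskin fibroblasts, measured 24 h after chemical dosing. TIMP-2 quantified by ELISA and fitted in both directions relative to DMSO. Cytotoxicity checked in parallel cultures by SRB total-protein staining.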

[12] = read-out: Transforming growth factor beta 1 (TGFb1), TGFB1 (gene 7040); test: BSK_KF3CT_TGFb1: BioMAP Diversity Plus: KF3CT Assay for Transforming growth factor beta 1 (TGFb1) Biomarker Activity (AID 2283072); conditions: primary human keratinocytes with fibroblasts; actives raise or lower the signal
Procedure, shortened: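 Human keratinocyte/foreskin fibroblast co-culture; TGF-b1 measured by ELISA 24 h after dosing, fitted bidirectionally versus DMSO. Cytotoxicity checked in parallel cultures by total protein (SRB staining, 560 nm).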

[13] = read-out: C-C motif chemokine 2 (Homo sapiens) (UniProt P13500); test: BSK_KF3CT_MCP1: BioMAP Diversity Plus: KF3CT Assay for Monocyte Chemoattractant Protein 1 (MCP1/CCL2) Biomarker Activity (AID 2283073); conditions: primary human keratinocytes with fibroblasts; actives raise or lower the signal
Procedure, shortened: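 Biomarker MCP-1 is measured by ELISA in primary human keratinocytes co-cultured with foreskin fibroblasts, 24 h after chemical treatment; DMSO serves as the negative control and activity baseline.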

[14] = read-out: Matrix Metallopeptidase 9 (MMP9), MMP9 (gene 4318); test: BSK_KF3CT_MMP9: BioMAP Diversity Plus: KF3CT Assay for Matrix Metallopeptidase 9 (MMP9) Biomarker Activity (AID 2283074); conditions: primary human keratinocytes with fibroblasts; actives raise or lower the signal;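 as to AC50: MMP9 protein level quantified by ELISA in the co-culture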
Procedure, shortened: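 Human keratinocyte and foreskin fibroblast co-culture exposed to chemicals for 24 h; MMP9 biomarker measured by ELISA, bidirectional fitting relative to DMSO; cytotoxicity tracked by SRB total protein staining in parallel cultures.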

[15] = read-out: urokinase plasminogen activator (uPA), PLAU (gene 5328); test: BSK_KF3CT_uPA: BioMAP Diversity Plus: KF3CT Assay for urokinase plasminogen activator (uPA) Biomarker Activity (AID 2283075); conditions: primary human keratinocytes with fibroblasts; actives raise or lower the signal
Procedure, shortened: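 Primary human keratinocyte/foreskin fibroblast co-culture exposed to chemical; uPA measured by ELISA at 24 h. Bidirectional fit versus DMSO, with parallel SRB total-protein staining for cytotoxicity.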

CD40, CD40 (gene 958) = test: BSK_LPS_CD40: BioMAP Diversity Plus: LPS Assay for CD40 Biomarker Activity (AID 2283076); conditions: primary human HUVEC with PBMC; actives raise or lower the signal
Procedure, shortened: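 Using a multiplexed primary human co-culture (umbilical vein endothelium plus PBMC), CD40 was read by ELISA 24 h after dosing, with cytotoxicity tracked by sulforhodamine B staining of parallel cultures and activity fitted bidirectionally versus DMSO.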

[16] = read-out: E-selectin (Homo sapiens) (UniProt P16581); test: BSK_LPS_Eselectin: BioMAP Diversity Plus: LPS Assay for Eselectin Biomarker Activity (AID 2283077); conditions: primary human HUVEC with PBMC; actives raise or lower the signal
Procedure, shortened: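 Dose chemical onto LPS-driven HUVEC/PBMC co-culture; after 24 h, run ELISA for E-selectin; fit up- and down-going responses relative to DMSO control.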

[17] = read-out: Interleukin-8 (IL8), CXCL8 (gene 3576); test: BSK_LPS_IL8: BioMAP Diversity Plus: LPS Assay for Interleukin-8 (IL8) Biomarker Activity (AID 2283078); conditions: primary human HUVEC with PBMC; actives raise or lower the signal
Procedure, shortened: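 In this LPS system, chemical-treated human umbilical vein endothelium/PBMC co-cultures were harvested at 24 h for IL-8 ELISA.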

[18] = BSK_LPS_SRB: Viability Assessment in the BioMAP Diversity Plus: LPS Assay (AID 2283079); conditions: primary human HUVEC with PBMC;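 also: total protein by sulforhodamine B absorbance as a cytotoxicity measure; measured one day after compound addition; fitted in both directions against DMSO so loss or gain of signal counts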
Procedure, shortened: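 Cytotoxicity endpoint in human endothelial–PBMC co-culture: 24 h exposure, then SRB (0.1%) staining, 560 nm read.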

Measured: AC50

Sequence of E-selectin (Homo sapiens) (P16581 whole entry, looked up): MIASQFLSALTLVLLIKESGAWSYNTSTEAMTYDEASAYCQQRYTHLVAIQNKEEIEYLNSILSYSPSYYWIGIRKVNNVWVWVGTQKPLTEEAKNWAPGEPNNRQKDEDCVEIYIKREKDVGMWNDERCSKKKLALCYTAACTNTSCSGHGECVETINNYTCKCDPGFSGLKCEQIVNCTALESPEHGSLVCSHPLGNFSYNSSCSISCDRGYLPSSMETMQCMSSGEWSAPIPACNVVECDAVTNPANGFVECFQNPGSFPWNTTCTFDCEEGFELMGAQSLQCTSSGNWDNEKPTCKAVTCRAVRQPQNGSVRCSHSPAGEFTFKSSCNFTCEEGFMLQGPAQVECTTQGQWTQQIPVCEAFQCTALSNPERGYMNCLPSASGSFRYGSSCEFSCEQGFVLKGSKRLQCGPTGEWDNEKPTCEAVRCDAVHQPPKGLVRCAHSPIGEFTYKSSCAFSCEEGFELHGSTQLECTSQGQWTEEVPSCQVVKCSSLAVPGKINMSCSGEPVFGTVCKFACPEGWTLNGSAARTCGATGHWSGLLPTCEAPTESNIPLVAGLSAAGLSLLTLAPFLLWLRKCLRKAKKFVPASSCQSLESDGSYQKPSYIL

CCC(C)(c1ccc(O)cc1)c1ccc(O)cc1
active: [5] 20 µM | CD40, CD40 (gene 958) 20 µM
not listed: [18]
inactive: all other assays above

O=NN(c1ccccc1)c1ccccc1
not listed: [12]
inactive: all other assays above

O=C(N[C@H]1CN2CCC1CC2)c1cc2ccoc2cn1
not listed: [12] | [18]
inactive: all other assays above

CN(C)c1nc(=O)n(C2CCCCC2)c(=O)n1C
not listed: [12] | [18]
inactive: all other assays above

C=CC(N)=O
not listed: [12] | [18]
inactive: all other assays above

Cc1ccccc1O
not listed: [12]
inactive: all other assays above

CCCN(CCC)N=O
not listed: [12]
inactive: all other assays above

CC(c1ccc(O)cc1)(c1ccc(O)cc1)c1ccc(O)cc1
inactive: [2] | [10] | [17]
active: [1] 16.5 µM | [3] 23.8 µM | [4] 39.2 µM | [5] 8.14 µM | [6] 20.5 µM | [7] 20 µM | [8] 22.3 µM | [9] 29.9 µM | [11] 13.1 µM | [12] 11.4 µM | [13] 20 µM | [14] 25.2 µM | [15] 20 µM | CD40, CD40 (gene 958) 20 µM | [16] 32.7 µM | [18] 23.9 µM

O=C(O)C(F)(F)C(F)(F)C(F)(F)C(F)(F)C(F)(F)F
not listed: [12] | [18]
inactive: all other assays above

O=S(=O)(O)C(F)(F)C(F)(F)C(F)(F)C(F)(F)F
inactive: all assays above

Cc1cccc([N+](=O)[O-])c1
not listed: [13]
inactive: all other assays above

CCCCCCCCCc1ccc(O)cc1
active: [1] 13.6 µM | [2] 16.9 µM | [3] 14.9 µM | [4] 15.4 µM | [5] 13.3 µM | [6] 15.5 µM | [7] 15.1 µM | [8] 13.4 µM | [9] 14.6 µM | [10] 15.6 µM | [11] 14.6 µM | [12] 13.5 µM | [14] 13.2 µM | [15] 17.2 µM | CD40, CD40 (gene 958) 22.6 µM | [16] 29.9 µM | [17] 27.6 µM

c1ccc(-c2ccccc2)cc1
not listed: [12] | [13] | [18]
inactive: all other assays above
